# Calls of active or inactive are those of the source. A call without a number means that no potency is given here. The call rests on the fitted dose curve.
# Target: Gonadotropin-releasing hormone receptor (Homo sapiens) (UniProt P30968)
# Experiment: Human gonadotropin-releasing hormone receptor (GnRHR) small molecule agonists, calcium flux assay in GnRHR-HEK293 cells (AID 1920063); further: nearly all actives have a fitted effect of over 35% in size
# Conditions: calcium flux fluorescence, agonist mode; series mostly up to 57.6 µM
# Description: National Center for Advancing Translational Sciences [NCATS]
# Division of Preclinical Innovation [DPI]
# U.S. Environmental Protection Agency [EPA]
# National Institutes of Environmental Health Sciences [NIEHS]
# National Toxicology Program [NTP]
# U.S. Food and Drug Administration [FDA]
# Gonadotropin-releasing hormone receptor (GnRHR) is a G-protein-coupled receptor (GPCR) and acts (through phospholipase C) to increase intracellular inositol trisphosphate and then release intracellular calcium stores. Cell-based GnRHR-Hek293 calcium influx assay is using HEK293 cells that have been genetically engineered to express the human GnRHR, which activity can be measured by calcium signaling. A compound/drug can activate (agonist) GnRHR that can be monitored by levels of intracellular calcium.
# GnRHR-HEK293 cells developed by Codex Corp contain human GnRHR reporter gene, which was stably integrated into HEK 293 cells. The compound activation can be detected by fluorescence intensity via calcium flux assay. This cell line has been used to screen the Tox21 10K compound library to identify GnRHR agonists.
# GnRHR-Hek293 cells were dispensed at 1500cells/4uL/well in 1536-well black wall/clear bottom plates using a multidrop dispenser. After the assay plates were incubated at a 37 C/5% CO2 incubator for 18 hours, 4 uL of Calcium Dye Solution was added to each well. The plates were incubated at 37 C for 1 hour. For agonist mode, 23 nL of compounds dissolved in DMSO, positive controls or DMSO only was transferred to the assay plate by a pin tool station. The fluorescence intensity in the plates was measured using FDSS 7000EX kinetic plate reader with a filter set of Ex/Em=480/540 for 3 min at 1 sec intervals. Each test compound was measured at 15 concentrations and in triplicates.
# Potency means the concentration at half of the fitted maximal effect.
# Gonadotropin-releasing hormone receptor (Homo sapiens), sequence (P30968 whole entry, looked up): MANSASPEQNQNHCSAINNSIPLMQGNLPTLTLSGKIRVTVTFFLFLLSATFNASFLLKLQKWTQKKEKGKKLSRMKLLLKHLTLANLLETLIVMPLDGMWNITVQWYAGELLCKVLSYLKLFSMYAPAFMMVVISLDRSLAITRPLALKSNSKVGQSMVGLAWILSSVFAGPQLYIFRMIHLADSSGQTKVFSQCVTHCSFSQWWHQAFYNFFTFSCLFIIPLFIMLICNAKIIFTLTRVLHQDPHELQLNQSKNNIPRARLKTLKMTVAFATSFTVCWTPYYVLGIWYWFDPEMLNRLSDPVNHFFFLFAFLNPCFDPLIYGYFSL
SMILES,Potency,activity change
CC(C)(C)c1cc(C=O)cc(C(C)(C)C)c1O,inactive,
CCCC(=O)OC(=O)CCC,inactive,
NCC[C@H](O)C(=O)N[C@@H]1C[C@H](N)[C@@H](O[C@H]2O[C@H](CN)[C@@H](O)[C@H](O)[C@H]2O)[C@H](O)[C@H]1O[C@H]1O[C@H](CO)[C@@H](O)[C@H](N)[C@H]1O,,"-0.191% [at 0.217 µM, stronger effect = higher value] (inactive)"
COc1cc2c(cc1OC)C(C(C(=O)N(CCc1ccc(OC)c(OC)c1OC)CCc1ccc(OC)c(OC)c1OC)c1ccccc1)=NCC2 (stereo not given),inactive,
CCCCCCCCCC(=O)N(C)C,inactive,
O=C(O)c1cccc(-c2noc(-c3ccccc3F)n2)c1,inactive,
COc1ccc(/C(C)=C/C(=O)O)c(OC)c1,inactive,
C=C[C@@H](C)CCC=C(C)C,inactive,
CCCCOc1cc(C(=O)NCCN(CC)CC)c2ccccc2n1,inactive,
CC(C)(C)NCC(O)COc1cccc2c1C[C@H](O)[C@H](O)C2 (stereo not given in full),inactive,
NC(=O)c1cn(Cc2c(F)cccc2F)nn1,inactive,
N=c1ccn2c(n1)O[C@H]1[C@H](O)[C@@H](CO)O[C@H]12,inactive,
CN1CCN(CCCN2c3ccccc3Sc3ccc(Cl)cc32)CC1,inactive,
CN1CCN(C2=Nc3ccccc3Sc3ccc(Cl)cc32)CC1,inactive,
Cc1nc(C)nc(N2C[C@@H](C)N(c3ccnc([C@@H](C)O)n3)[C@@H](C)C2)n1,inactive,
COC(C)(C)CCCC(C)CC=O (stereo not given),inactive,
OCC(O)c1ccccc1 (stereo not given),inactive,
CCCCCCCCCCCCN(CCO)CCO,30.8 µM (active),
O=C(O)c1ccc2cc(O)ccc2c1,inactive,
CNS(=O)(=O)CCc1ccc2[nH]cc(C3CCN(C)CC3)c2c1,inactive,

SMILES,Potency,activity change
CCc1cccc(C)c1N(C(=O)C(=O)O)C(C)COC (stereo not given),inactive,
CC(C)OC(=O)c1cc2c(OCC(O)CNC(C)(C)C)cccc2[nH]1 (stereo not given),inactive,
NC(=O)C(c1ccccc1)(c1ccccc1)[C@@H]1CCN(CCc2ccc3c(c2)CCO3)C1,inactive,
CN1CCN(c2c(F)cc3c(=O)c(C(=O)O)cn(CCF)c3c2F)CC1,inactive,
CCOC(=O)C(O)c1ccccc1 (stereo not given),inactive,
CN=C(N)NC(=O)Nc1c(C)cccc1C,inactive,
Cc1cccn2c(=O)c(-c3nnn[nH]3)cnc12,,"-0.454% [at 11.8 µM, stronger effect = higher value] (inactive)"
C=C1CC[C@H](O)C/C1=C\C=C1/CCC[C@]2(C)[C@@H]([C@H](C)CCCC(C)C)CC[C@@H]12,inactive,
CN=C(NC#N)Nc1ccc(C2=NNC(=O)CC2C)cc1 (stereo not given),inactive,
O=C1OC(=O)C2CCCCC12 (stereo not given),inactive,
CCn1cc(C(=O)O)c(=O)c2cc(F)c(N3CCNCC3)cc21,inactive,
CC1=C2[C@H](/C=C(\C)C(=O)O)CC[C@@H](C)[C@H]2CC1,inactive,
CC(CC(C#N)(c1ccccc1)C(C)C)N(C)C (stereo not given),inactive,
Clc1cc(Cl)c(-c2c(Cl)c(Cl)cc(Cl)c2Cl)cc1Cl,inactive,
CCCCCC[C@@H](O)C/C=C\CCCCCCCC(=O)OCC(O)CO (stereo not given in full),inactive,
O=NN(CCCl)C(=O)NC1CCCCC1,inactive,
C#CC(C)(CC)OC(=O)c1ccccc1C(=O)O (stereo not given),inactive,
C[N+]12CCC(CC1)C(OC(=O)C(O)(c1ccccc1)c1ccccc1)C2 (stereo not given),inactive,
CC1=C(CC=O)C(C)(C)CCC1,inactive,
C[C@@H]1[C@H](O)[C@@H](C)/C=C/C=C\C=C\C=C\C=C\C=C\C=C\[C@H](O[C@@H]2O[C@H](C)[C@@H](O)[C@H](N)[C@@H]2O)C[C@@H]2O[C@](O)(C[C@@H](O)C[C@@H](O)[C@H](O)CC[C@@H](O)C[C@@H](O)CC(=O)O[C@H]1C)C[C@H](O)[C@H]2C(=O)O (stereo in doubt),inactive,

# Reference: PubChem BioAssay (Tox21)
